Data as given in PubChem BioAssay.
Active and inactive are the calls of the source.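 Rule for the calls: active = visually confirmed hit in the image check and inhibition above 20%; inconclusive = visually confirmed hit but inhibition not above 20%; inactive = no visual hit in the image check.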

Test: endothelial E-selectin expression blockers – imaging, HUVEC, immunofluorescence, MLSMR starter and 10KST1 sets, primary screen (AID 487);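 for inhibition: signal is fraction of cell area covered by stained E-selectin grains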;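 for nuclei count: 100% = median nuclei count of all wells on the same plate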
Details: HUVEC TNFalpha-induced E-selectin immunofluorescence imaging, at 2 µM; inhibition: stronger effect = higher value; nuclei count: measured here: cell number, toxicity

Structure (SMILES) | nuclei count | inhibition
CC12C(=O)N(CCC(=O)O)C(=O)C1C1C=CC2C1 (configuration not stated) | 114% | 7.8% (inactive)
CCCC(=O)N1CCN(c2ccc(NC(=O)c3ccc(Br)o3)cc2)CC1 | 116% | -64.1% (inactive)
Cc1ccc(Cn2ncc3c(NCCCN4CCOCC4)ncnc32)cc1 | 98.3% | -8.1% (inactive)
C/C(N)=C(/C#N)C(=O)COC(=O)COc1ccc(Cl)cc1 | 105% | -5.5% (inactive)
Nc1c(C(=O)NCCc2ccccc2)nnn1Cc1ccccc1 | 98.3% | -6.5% (inactive)
Cc1ccc(-n2c(Cc3cccn3C)nnc2SCC(=O)NCc2ccc3c(c2)OCO3)cc1 | 82.3% | -53.4% (inactive)
COc1ccc(/C=N/n2c(=O)[nH]c3c([nH]c4ccc(C)cc43)c2=O)cc1CN1CCOCC1 | 98.4% | 4.3% (inactive)
C=CCn1c(C)cc(C(=O)CSc2nc3ccccc3c(=O)[nH]2)c1C | 104% | -59.5% (inactive)
O=C(NCc1ccco1)C1CCN(S(=O)(=O)N2CCC3(CC2)OCCO3)CC1 | 72.6% | 18% (inactive)
CCOC(=O)c1c(C)oc2ccc(OCC(=O)N(CC)CC)cc12 | 104% | -63% (inactive)
COc1ccc(-c2cc(C(=O)NCc3ccc(Cl)cc3)no2)cc1OC | 106% | 41% (inactive)
O=C(Nc1cccnc1N1CCOCC1)c1ccco1 | 109% | -56.6% (inactive)
COc1ccc2c(-c3cccnc3)cc(=O)[nH]c2c1 | 79.4% | 36.3% (inactive)
CC1(C)CC(=O)C2=C(C1)Nc1nc(SCCN3CCOCC3)[nH]c(=O)c1C2c1cccs1 (configuration not stated) | 104% | -42.7% (inactive)
CCOc1ccc(C(=O)N(Cc2ccc(N(C)C)cc2)C2CCS(=O)(=O)C2)cc1 (configuration not stated) | 96.7% | -56.2% (inactive)
CC(C)Oc1ccc(-c2nn(-c3ccccc3)cc2/C=c2\sc3ncnn3c2=O)cc1 | 114% | -335% (inactive)
CN(C)c1nc(Nc2ccc(Cl)cc2)nc(OCC#N)n1 | 128% | -109% (inactive)
Cc1ccc(C)n1NC(=O)c1ccco1 | 109% | -19.2% (inactive)
CCC1(C)Cc2c(C#N)c(N)n(-c3ccccc3)c(=O)c2CO1 (configuration not stated) | 93.4% | -59.9% (inactive)
O=C1CC(c2ccc(S(=O)(=O)N3CCN(c4ccccc4)CC3)cc2)CN1 (configuration not stated) | 44.2% | 75.6% (active)
COc1cccc(NC(=O)Cc2nnc(SCC(=O)c3ccccc3)n2C)c1 | 91.8% | -39.3% (inactive)
CCCC1CC(C)(C(=O)Cn2[nH]c(=O)ccc2=O)OC1=O (configuration not stated) | 104% | -76% (inactive)
CS(=O)(=O)N(CC(=O)NC1CC1)c1cccc(F)c1 | 113% | -44.3% (inactive)
COc1ccc2c(c1)CCc1c(C(=O)NCc3cccnc3)noc1-2 | 89.1% | -85.6% (inactive)
CC(=O)Nc1ccc(S(=O)(=O)N(CC(=O)O)Cc2ccccc2)cc1 | 130% | -167% (inactive)
O=S(=O)(NCCc1ccncc1)c1cc(Br)ccc1F | 110% | -46.9% (inactive)
